Experimental findings from ChEMBL document CHEMBL3988442, “University of Dundee, Small-Polar-MMV Screening Library” (2021) are described below.

This assay addresses AMP-activated protein kinase, AMPK (Homo sapiens) (UniProt P54646+O43741+P54619+Q9UGJ0+Q9Y478+Q13131+Q9UGI9). Briefly: AMP-dependent Kinase enzyme assay. An in vitro enzyme assay that detects ADP turnover that is directly proportional to AMPK activity. This uses naive AMPK that is activated during the assay with MK-8722. The class given is functional. The following applies: 30 µM. Details: scale not given: direction of the effect not stated beside the values.
Regarding `Cc1noc(C(C)N2CCC(c3nc4ccccc4[nH]3)CC2)n1` (stereo not given), the Percent Effect amounted to 1.83%. Take `Cc1ccccc1Cc1nc(CSc2nnc(N)n2C2CC2)no1`: the Percent Effect was 7.43%.

For `CCOc1ccc2cc(C(=O)NCCNc3ccc(C)nn3)[nH]c2c1`, the Percent Effect amounted to 6.22%. For `CNC(=O)c1cc(NC(=O)Nc2cnn(CC(C)C)c2)ccc1F`, the Percent Effect is -5.42%.

With `CC(C)c1cc(C2CCN(C(=O)Cn3cncn3)CC2)[nH]n1`, the Percent Effect came to 29.2%. On to `Cc1ccsc1C(CNC(=O)c1cc(=O)c2ccccc2[nH]1)N(C)C` (stereo not given), for which the Percent Effect was found to be 13.7%. As for `CN(C)c1ncccc1NC(=O)COC1CCCC1`, the figure is 6.19%; as for `CN(CCc1ccccc1)Cc1c(C2CCOCC2)[nH]c2ncccc12`, 11.1%; as for `O=C(NCCCNc1cccnc1)c1ccc2nccn2c1`, -8.67%. Next, `COCC(=O)NCc1ccc(-c2ncncc2C(=O)N(C)C)cc1`: 5.99%. As for `COCc1c(Br)cccc1NC(=O)CC(F)(F)F`, the figure is -6.57%. For the compound `Clc1ccc2c(c1)C=C(CNC1CCc3ncnn3C1)CO2` (stereo not given), the Percent Effect came out at 12.6%. Next, `FC(F)(F)c1cc(C2CCCN(Cc3ccncc3)C2)n[nH]1` (stereo not given): 3.39%; `COC(=O)[C@@H]1C[C@@H](O)CN1Cc1ccn(-c2ccc(F)cc2)n1`: -3.45%.

`CC(NC(=O)NCc1cccnc1N(C)C)c1ccc(F)cc1` (stereo not given): the Percent Effect is -7.51%. As for `CNCc1cn(C2CCN(C(=O)NCc3ccco3)CC2)nn1`, the figure is 0.812%; as for `CNc1ncc(C(=O)N2CCCC(CO)(CCCOC)C2)cn1` (stereo not given), 5.91%; as for `CN(CC(=O)Nc1ccccc1)C(=O)CN(C)c1ccc(Cl)cn1`, 2.82%. With `O=C(Nc1cccc(N2CCCC2)c1)N[C@H](CCO)c1ccccc1`, the Percent Effect was -57.9%. Next, `CCc1nn(C)c(Cl)c1CN1CCC2(C1)CN(C)C(=O)O2` (stereo not given): 6.22%. Next, `COC(CNC(=O)CNC(=O)c1ccccc1)c1cccc(Cl)c1` (stereo not given): 4.84%; `CCc1c(C)nc(-n2nc(-c3cccs3)cc2N)[nH]c1=O`: -6.28%. As for `CNC(=O)c1cn2cc(-c3ccccc3Cl)n(CC=C(C)C)c(=O)c2n1`, the figure is 3.23%; as for `COc1nsc2nc(C3CCCN3C(C)=O)ccc12` (stereo not given), 7.38%; as for `Cc1n[nH]c(C)c1CCN(C)C(=O)c1ccc(CN2CCCCC2)cc1`, -2.68%.

Take `OCCOCCNCC1(c2ccc(F)cc2)CCOC1` (stereo not given): the Percent Effect is -5.55%. As for `NC(=O)CC1CCN(c2cncc(OCc3ccccc3)n2)CC1`, the figure is 20.6%. As for `CN(CCOc1ccccc1F)C1CCOC1=O` (stereo not given), the Percent Effect is -5.42%. Next, `COCCOCC1CCN(C(=O)c2ccc3[nH]cnc3c2)C1` (stereo not given): -11.9%.

Take `Cc1cncnc1C1CCN(C(=O)C2(C)CCCCN2C)CC1` (stereo not given): the Percent Effect was determined as 17%. Next, `CCc1ccccc1Nc1noc2c1CN(C(=O)c1ccn(C)n1)CC2`: -1.29%. As for `O=C(COCC1CCCO1)N(Cc1cccnc1)c1ccc(F)cc1` (stereo not given), the figure is -8.95%; as for `CCc1c(C)nc2cc(-c3nccn3C)nn2c1N1CCCC(CO)C1` (stereo not given), 26%; as for `CN(CCNC(=O)Nc1ccn(C)n1)Cc1ccc(F)cc1`, 3.18%. As for `Cc1cc(C)n(CC2CCN(CC(O)Cn3cccn3)CC2)n1` (stereo not given), the figure is -0.567%; as for `Cc1ncsc1C(=O)OCCN1CCCCCC1=O`, 5.73%. On to `CCC[C@@H]1CN(c2cncc(C(=O)N3CCOCC3)n2)C[C@H]1N(C)C`, for which the Percent Effect is 14.3%.

As for `CN(C)c1ccccc1C(=O)N1CCCC(c2ccc(C(=O)O)cc2)C1` (stereo not given), the Percent Effect is -3.47%. As for `CC(C)(CNc1c(C#N)cnc2ccc(Cl)cc12)C(N)=O`, the figure is 6.25%; as for `CN(C)C(CNC(=O)CCNC(=O)OCC(F)(F)F)c1ccsc1` (stereo not given), 3.22%.
